Data published in PubChem BioAssay (NCI).
About 83,000 compounds went through this panel and 20% of them were active in at least one assay; those are over-represented in the sample as a whole.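 Assay: single dose, 48 h. Readout: percent growth (0 = no net growth; negative = cell death). Active: <10.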 Activity calls are given as the source filed them.

tested on: SK-MEL-28 melanoma; assay: NCI-60 one-dose screen, 48 h (100 = growth as untreated, 0 = no growth, -100 = all killed); details: 10 µM unless noted
Experimental: Growth inhibition of the SK-MEL-28 human tumor cell line is measured as a screen for anti-cancer activity. Cells are grown in 96 well plates and exposed to the test compound for 48 hours. Compounds are tested at a single concentration, which is 10^-5 M for most compounds. The reported endpoint is percent growth (GI% or GIPRCNT), where numbers from 0 - 100% represent growth inhibition, and numbers from -100% - 0 represent cell death. For example, a value of 40 represents 60% growth inhibition. A value of 0 means no net growth occurred over the course of the experiment. A value of -40 indicates 40% of cells at the beginning of the experiment died by the end of the experiment. A value of -100 means all cells are dead at the end of the experiment.
NCI-60 Human Tumor Cell Lines Screen was performed using the standard one-dose NCI protocol, which is described in more detail at https://dtp.cancer.gov/discovery_development/nci-60/default.htm.
Compounds with GIPRCNT values below 10 were considered active. Activity score was based on GIPRCNT using the following formula: […]
Score is 0 for GIPRCNT values of 100 or above, 50 for GIPRCNT values of 0, and 100 for GIPRCNT values of -100.

**Q.** `c1ccc([P+](CCCc2n(Cc3ccc4ccccc4c3)c3ccccc3[n+]2Cc2ccc3ccccc3c2)(c2ccccc2)c2ccccc2)cc1` was tested. Which growth did it give?
**A.** Its growth is 37.1% (inactive).

**Q.** `N=C(N)c1ccc(-c2ccc(-c3ccc(Cl)c(Cl)c3)o2)cc1` was tested. Which growth did it give?
**A.** The growth was 59.7% (inactive).

**Q.** How did the growth turn out when `O=C1c2cccc3c(-c4ccc(-c5nc6c7ccccc7c7ccccc7c6[nH]5)cc4)ccc(c23)C(=O)N1CCN1CCNCC1` was run?
**A.** The growth was 119% (inactive).

**Q.** With `Cn1c(NCCc2ccc(O)c(O)c2)nc2c1c(=O)n(Cc1ccc(Cl)cc1)c(=O)n2C` as the compound, how does the growth read?
**A.** Its growth is 86% (inactive).

**Q.** How did the growth turn out when `CN1C[C@@H](c2ccc(Cl)cc2)[C@]2(NC(=S)N(c3ccccc3)C2=O)[C@@]12C(=O)NC1C=CC(Br)=C[C@H]12` (stereo not given in full) was run?
**A.** The growth was 95.4% (inactive).

**Q.** Which growth does the source give for `Nc1c(C(=O)c2ccccc2)nnc2ncnn12` here?
**A.** The growth was 133% (inactive).

**Q.** Which growth does the source give for `C=C1C(=O)O[C@H]2[C@H]1CC/C(Cn1cc(CNCCc3c[nH]c4ccc(Cl)cc34)nn1)=C\CC[C@@]1(C)O[C@@H]21` here?
**A.** Its growth is 81.5% (inactive).

**Q.** `O=S(=O)(NCCNc1cc(-c2c(-c3cccc(O)c3)nc3sccn23)ccn1)c1ccc(Cl)cc1` was tested. Which growth did it give?
**A.** The growth was 95.7% (inactive).

**Q.** For `CCOc1ccc2nc(-c3cccc(OCC(=O)NC(C)C)c3)nc(Nc3ccc(-c4cn[nH]c4)cc3)c2c1`, which growth is on record?
**A.** The growth was -71.4% (active).

**Q.** `CCN(CC)CCCC(C)NCc1ccccc1` (stereo not given) was tested. Which growth did it give?
**A.** Its growth is 102% (inactive).

**Q.** For `Cc1cc(C)on1`, which growth is on record?
**A.** The growth was 101% (inactive).

**Q.** Which growth does the source give for `COc1cccc(/C=C2\COc3ccc(O)cc3C2=O)c1OC` here?
**A.** The growth was 96.6% (inactive).

**Q.** Which growth does the source give for `CC(=O)OCCc1ccccc1` here?
**A.** The growth was 111% (inactive).

**Q.** Which growth does the source give for `CCOC(=O)c1cnn2c(-c3ccc(Cl)cc3)nc(NCc3ccccc3)nc12` here?
**A.** The growth was 86.7% (inactive).

**Q.** With `CC1(C)N=C(N)N=C(N)N1c1cccc(CN)c1` as the compound, how does the growth read?
**A.** The growth was 106% (inactive).

**Q.** With `COc1ccc(-c2cc(-c3ccc(Nc4nc(Nc5ccccc5)nc(Nc5ccc(Cl)cc5)n4)cc3)nc(N)n2)cc1` as the compound, how does the growth read?
**A.** The growth was 84.8% (inactive).

**Q.** Which growth does the source give for `CCCCN1CCN(c2ccc3nc(-c4ccc5nc(-c6cc(OC)c(OC)c(OC)c6)[nH]c5c4)[nH]c3c2)CC1` here?
**A.** The growth was 66.3% (inactive).

**Q.** With `COc1ccc(-c2nnc(SCC(=O)NC3=NN=C(c4ccccc4)CS3)o2)cc1` as the compound, how does the growth read?
**A.** Its growth is 109% (inactive).

**Q.** Which growth does the source give for `CCC(C)NCc1ccccc1` (stereo not given) here?
**A.** The growth was 112% (inactive).

**Q.** Which growth does the source give for `COc1cc(-c2ccc(-c3ccc(C(=N)N)nc3)s2)cc(OC)c1OC` here?
**A.** The growth was 59.3% (inactive).

**Q.** With `O[C@H]1CO[C@H]2[C@@H]1OC[C@@H]2Oc1ccc(Nc2nc(Nc3ccc(F)c(Cl)c3)ncc2F)cc1Cl` as the compound, how does the growth read?
**A.** The growth was 99.7% (inactive).

**Q.** Which growth does the source give for `NC(=S)c1csc(CCNC(=O)c2ccccc2)n1` here?
**A.** Its growth is 108% (inactive).

**Q.** How did the growth turn out when `CCCCCCCCN(CCCCCCCC)C(=N)c1ccnc2ccccc12` was run?
**A.** Its growth is -86% (active).

**Q.** `Cc1cc(N(CCCNc2ccnc3cc(Cl)ccc23)Cc2ccccn2)nc(N2CCOCC2)n1` was tested. Which growth did it give?
**A.** The growth was 106% (inactive).

**Q.** With `CN=C1C=CC(=C(c2ccc(N(C)C)cc2)c2ccc(N(C)C)cc2)C=C1` as the compound, how does the growth read?
**A.** Its growth is -44.9% (active).

**Q.** For `COC(=O)c1ccc(CSc2nnc(-c3ccncc3)o2)cc1`, which growth is on record?
**A.** The growth was 107% (inactive).

**Q.** Which growth does the source give for `CN(C)CCCCNc1ccc(NCCCCN(C)C)c2c1C(=O)c1c(O)ccc(O)c1C2=O` here?
**A.** Its growth is 112% (inactive).

**Q.** How did the growth turn out when `CN(C)c1ccc2cc(-c3ccccc3F)c(N)nc2c1` was run?
**A.** The growth was 58% (inactive).

**Q.** With `COc1ccc(/C=C2\COc3ccc(O)c(O)c3C2=O)c(OC)c1` as the compound, how does the growth read?
**A.** The growth was 76.4% (inactive).

**Q.** How did the growth turn out when `O=C1NN(C(=O)c2ccc(O)cc2)C(c2ccccc2)=N/C1=C\c1cn(-c2ccccc2)nc1-c1ccccc1` was run?
**A.** The growth was 101% (inactive).

**Q.** With `Clc1ccc(/C=N\N=c2\scc(-c3ccc(Cl)cc3)n2/N=C/c2ccc(Cl)cc2)cc1` as the compound, how does the growth read?
**A.** The growth was 106% (inactive).

**Q.** Which growth does the source give for `Cc1cc(N2CCCCC2)nc(N(CCNc2ccnc3cc(Cl)ccc23)Cc2ccccn2)n1` here?
**A.** Its growth is 62.7% (inactive).

**Q.** `Clc1ccc(-c2nc(NCCc3ccccc3)nc3c(NCCc4ccccc4)cnn23)cc1` was tested. Which growth did it give?
**A.** The growth was 75.2% (inactive).

**Q.** How did the growth turn out when `Cc1nc2ccccc2c(/C=C/c2ccc(Cl)cc2)c1C(=O)/C=C/c1ccc(Cl)cc1` was run?
**A.** Its growth is -66.6% (active).

**Q.** How did the growth turn out when `N[C@H]1CCC[C@@H]1NCCCCN1C(=O)c2cccc3cccc(c23)C1=O` was run?
**A.** Its growth is 90.3% (inactive).

**Q.** `c1ccc(-c2oc3ccccc3c2-c2ccccc2)cc1` was tested. Which growth did it give?
**A.** Its growth is 113% (inactive).

**Q.** How did the growth turn out when `COc1cc(NC(=O)c2cc(O)c(CC=C(C)C)c(O)c2)cc2c1O[C@]1(C)CC[C@@H](O)C(C)(C)[C@H]1C2` was run?
**A.** Its growth is 18.8% (inactive).

**Q.** Which growth does the source give for `Nc1nc(N)c(-c2ccc(Cl)cc2)c(/C=C/c2ccc([N+](=O)[O-])cc2)n1` here?
**A.** Its growth is 95.7% (inactive).

**Q.** `COc1ccc(C(=O)/C=C/C23c4ccccc4C(c4ccccc42)C2C(=O)NC(=O)C23)cc1` (stereo not given) was tested. Which growth did it give?
**A.** Its growth is 108% (inactive).

**Q.** For `N#Cc1c(N)n2c(nc1=Nc1ccc([N+](=O)[O-])cc1)sc1cc(Cl)ccc12`, which growth is on record?
**A.** Its growth is 106% (inactive).
